The campaign covered roughly 5,500 compounds. About 2,000 (36%) were called active. Inconclusive results (about 18%) are left out. Cut-off read from the data, not from the text of the source: active = normalized growth mostly below about 0.91 (no sharp cut-off); inconclusive = no clear call, values can overlap the other calls; inactive = mostly above about 0.92. This is one part of the list.
Experiment: chemical genetic growth profiling, strain panel (AID 1159580);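 note: tested at 20 µM; growth read once vehicle control cultures reached saturation at 30 °C; 1 = growth at the plate median or of vehicle wells; lower values mean less growth of the strain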
Settings: S. cerevisiae deletion strains, growth OD
[1] = locus YAL013W, strain DEP1, active compounds read low
[2] = locus YCL061C, strain MRC1, active compounds read low
[3] = locus YDL101C, strain DUN1, active compounds read low
[4] = locus YGR078C, strain PAC10, active compounds read low
[5] = locus YHR030C, strain SLT2, active compounds read low
[6] = locus YJR075W, strain HOC1, active compounds read low
[7] = locus YNL128W, strain TEP1, active compounds read low
[8] = locus YNL153C, strain GIM3, active compounds read low
[9] = locus YNL322C, strain KRE1, active compounds read low
[10] = locus YPL241C, strain CIN2, active compounds read low
[11] = locus YAL040C, strain CLN3, active compounds read low
[12] = locus YCL061C, strain MRC1 (second series), active compounds read low
[13] = locus YDR363W, strain ESC2, active compounds read low
[14] = locus YER002W, strain NOP16, active compounds read low
[15] = locus YHR079C, strain IRE1, active compounds read low
[16] = locus YJL095W, strain BCK1, active compounds read low
[17] = locus YJR066W, strain TOR1, active compounds read low
[18] = locus YLR113W, strain HOG1, active compounds read low
[19] = locus YNL175C, strain NOP13, active compounds read low
[20] = locus YNL183C, strain NPR1, active compounds read low
[21] = locus YNL197C, strain WHI3, active compounds read low
[22] = locus YNL224C, strain SQS1, active compounds read low
[23] = locus YOR083W, strain WHI5 (second series), active compounds read low
[24] = locus YOR231W, strain MKK1, active compounds read low
[25] = locus YPL256C, strain CLN2, active compounds read low

Measured: normalized growth

Cc1cccc(C)c1N=C1SCCS1
inactive: [1] 1 | locus YBR229C, strain ROT2, active compounds read low 0.99 | [2] 0.982 | [3] 0.986 | locus YDL134C, strain PPH21, active compounds read low 1.02 | locus YDR150W, strain NUM1, active compounds read low 0.902 | locus YEL061C, strain CIN8, active compounds read low 1.01 | [4] 0.99 | locus YGR229C, strain SMI1, active compounds read low 0.997 | [5] 0.929 | locus YHR087W, strain rtc3, active compounds read low 0.988 | locus YJR043C, strain POL32, active compounds read low 0.995 | [6] 0.996 | locus YKL190W, strain CNB1, active compounds read low 1 | locus YLR039C, strain RIC1, active compounds read low 0.941 | locus YLR058C, strain SHM2 (second series), active compounds read low 0.996 | locus YLR085C, strain ARP6, active compounds read low 0.99 | locus YLR262C, strain YPT6, active compounds read low 0.978 | locus YML094W, strain GIM5, active compounds read low 0.978 | locus YMR219W, strain ESC1, active compounds read low 0.996 | locus YMR263W, strain SAP30, active compounds read low 0.934 | locus YMR307W, strain GAS1, active compounds read low 0.93 | [7] 1 | [8] 0.966 | locus YNL298W, strain CLA4 (second series), active compounds read low 0.99 | [9] 0.988 | locus YNR030W, strain Alg12, active compounds read low 1 | locus YPL055C, strain LGE1, active compounds read low 0.906 | [10] 0.865 | locus YPR135W, strain CTF4, active compounds read low 0.887

CN(C)CCC(c1ccc(Cl)cc1)c1ccccn1 (stereo not drawn)
inactive: [11] 0.987 | [12] 0.999 | [13] 0.993 | [14] 0.987 | [4] 1.01 | [5] 0.962 | [15] 0.97 | [16] 0.999 | [17] 0.927 | [6] 0.991 | [18] 1.01 | [8] 0.998 | [19] 1 | [20] 0.941 | [21] 1.03 | [22] 1.01 | [9] 0.992 | [23] 1.01 | [24] 0.971 | [10] 0.998 | [25] 0.94

Cc1cccc(C)c1OCC(N)C(C)C (stereo not drawn)
inactive: [1] 1.01 | [11] 0.995 | [12] 1 | [13] 0.999 | [14] 0.998 | [6] 1.01 | [7] 0.988 | [8] 1.02 | [19] 1.02 | [21] 1 | [22] 0.998 | [23] 1

O=C(OOC(=O)c1ccccc1)c1ccccc1
inactive: locus YAL021C, strain ccr4, active compounds read low 0.969 | locus YAL026C, strain drs2, active compounds read low 0.952 | locus YAL030W, strain snc1, active compounds read low 0.976 | locus YBL061C, strain skt5, active compounds read low 0.962 | locus YBR009C, strain hhf1, active compounds read low 0.96 | locus YBR023C, strain chs3, active compounds read low 0.977 | locus YBR171W, strain sec66, active compounds read low 0.948 | locus YBR231C, strain swc5, active compounds read low 0.978 | locus YBR279W, strain paf1, active compounds read low 0.991 | locus YCL011C, strain gbp2, active compounds read low 0.962 | locus YCL016C, strain dcc1, active compounds read low 0.956 | [2] 0.96 | locus YCL069W, strain vba3, active compounds read low 0.993 | locus YCR088W, strain abp1, active compounds read low 0.998 | locus YDL005C, strain med2, active compounds read low 0.977 | locus YDL040C, strain nat1, active compounds read low 0.992 | locus YDR001C, strain nth1, active compounds read low 0.976 | locus YDR069C, strain doa4, active compounds read low 0.965 | locus YDR137W, strain rgp1, active compounds read low 0.959 | locus YDR159W, strain sac3, active compounds read low 0.94 | locus YDR195W, strain ref2 1.01 | locus YDR297W, strain sur2, active compounds read low 0.982 | locus YDR334W, strain swr1, active compounds read low 0.92 | locus YDR335W, strain msn5, active compounds read low 0.986 | locus YDR392W, strain spt3, active compounds read low 0.933 | locus YEL003W, strain gim4, active compounds read low 0.989 | locus YEL037C, strain rad23, active compounds read low 0.977 | locus YEL061C, strain CIN8 (second series), active compounds read low 0.985 | locus YER015W, strain faa2, active compounds read low 0.959 | locus YER016W, strain bim1, active compounds read low 0.993 | locus YER111C, strain swi4, active compounds read low 0.972 | locus YER155C, strain BEM2 (second series), active compounds read low 0.971 | locus YFR010W, strain ubp6, active compounds read low 0.948 | locus YGL167C, strain pmr1, active compounds read low 0.965 | locus YGL173C, strain kem1, active compounds read low 0.956 | locus YGL227W, strain vid30, active compounds read low 0.981 | locus YGL240W, strain doc1, active compounds read low 0.989 | locus YGL253W, strain hxk2, active compounds read low 0.96 | locus YHR013C, strain ard1, active compounds read low 0.959 | locus YHR027C, strain rpn1, active compounds read low 0.95 | locus YHR142W, strain chs7, active compounds read low 0.95 | locus YJL092W, strain hpr5, active compounds read low 0.97 | locus YJL095W, strain BCK1 (second series), active compounds read low 0.993 | locus YJL115W, strain asf1, active compounds read low 0.95 | locus YJL129C, strain trk1, active compounds read low 0.991 | locus YJL154C, strain vps35, active compounds read low 0.984 | locus YJL164C, strain tpk1, active compounds read low 0.983 | locus YJL166W, strain qcr8, active compounds read low 0.964 | locus YJL187C, strain SWE1, active compounds read low 0.981 | locus YKL160W, strain elf1, active compounds read low 0.969 | locus YKR026C, strain gcn3, active compounds read low 0.979 | locus YKR091W, strain srl3, active compounds read low 0.976 | locus YLL001W, strain dnm1, active compounds read low 0.941 | locus YLL026W, active compounds read low 0.974 | locus YLL041C, strain sdh2, active compounds read low 0.968 | locus YLR027C, strain aat2, active compounds read low 0.961 | locus YLR221C, strain rsa3, active compounds read low 0.93 | locus YLR258W, strain gsy2, active compounds read low 0.991 | locus YLR262C, strain YPT6 (second series), active compounds read low 0.976 | locus YLR320W, strain mms22, active compounds read low 0.95 | locus YLR342W, strain FKS1, active compounds read low 0.971 | locus YLR357W, strain rsc2, active compounds read low 0.975 | locus YLR370C, strain arc18, active compounds read low 0.954 | locus YLR384C, strain iki3, active compounds read low 0.954 | locus YML120C, strain ndi1, active compounds read low 0.944 | locus YMR058W, strain fet3, active compounds read low 0.953 | locus YMR125W, strain sto1, active compounds read low 0.979 | locus YMR129W, active compounds read low 0.998 | locus YMR205C, strain PFK2, active compounds read low 0.949 | locus YMR231W, strain pep5, active compounds read low 0.984 | locus YNL071W, strain lat1, active compounds read low 0.981 | locus YNL209W, strain ssb2, active compounds read low 0.981 | locus YNL248C, strain rpa49, active compounds read low 0.957 | locus YNL322C, strain KRE1 (second series), active compounds read low 0.941 | locus YNR049C, strain mso1, active compounds read low 0.959 | locus YOR001W, strain rrp6, active compounds read low 0.982 | locus YOR070C, strain gyp1, active compounds read low 0.981 | locus YOR080W, strain dia2, active compounds read low 0.961 | locus YOR083W, strain WHI5, active compounds read low 0.965 | locus YOR106W, strain vam3, active compounds read low 0.926 | locus YOR265W, strain rbl2, active compounds read low 0.98 | locus YOR270C, strain vph1, active compounds read low 0.973 | locus YOR290C, strain snf2, active compounds read low 0.917 | locus YPL051W, strain arl3, active compounds read low 0.97 | locus YPL078C, strain atp4, active compounds read low 0.966 | locus YPL106C, strain sse1, active compounds read low 0.977 | locus YPL240C, strain hsp82, active compounds read low 0.982
active: [5] 0.842 | [15] 0.799 | [16] 0.812 | [17] 0.82 | [18] 0.642 | [20] 0.773 | [24] 0.792 | [25] 0.773

N#CSCC(=O)c1ccccc1
active: locus YAR019C, strain CDC15, active compounds read low 0.0948 | locus YBL105C, strain PKC1, active compounds read low 0.0869 | locus YBR135W, strain CKS1, active compounds read low 0.0998 | locus YBR136W, strain MEC1, active compounds read low 0.0968 | locus YBR160W, strain CDC28, active compounds read low 0.101 | locus YDL017W, strain CDC7, active compounds read low 0.092 | locus YDL028C, strain MPS1, active compounds read low 0.108 | [3] 0.159 | locus YDL108W, strain KIN28, active compounds read low 0.107 | locus YDL214C, strain PRR2, active compounds read low 0.125 | locus YDR052C, strain DBF4, active compounds read low 0.273 | locus YDR477W, strain SNF1, active compounds read low 0.107 | locus YER123W, strain YCK3, active compounds read low 0.121 | locus YER133W, strain GLC7, active compounds read low 0.12 | locus YFL009W, strain cdc4, active compounds read low 0.104 | locus YFL029C, strain CAK1, active compounds read low 0.0973 | locus YFR003C, strain YPI1, active compounds read low 0.0991 | locus YFR019W, strain FAB1, active compounds read low 0.0919 | locus YGR040W, strain KSS1, active compounds read low 0.119 | locus YGR052W, strain FMP48, active compounds read low 0.127 | locus YGR092W, strain DBF2, active compounds read low 0.0982 | [5] 0.111 | [15] 0.107 | locus YHR082C, strain KSP1, active compounds read low 0.145 | locus YHR205W, strain SCH9, active compounds read low 0.00392 | locus YIL147C, strain SLN1, active compounds read low 0.0993 | [16] 0.101 | locus YJL128C, strain PBS2, active compounds read low 0.499 | locus YJL157C, strain FAR1, active compounds read low 0.0986 | locus YJR016C, strain ILV3, active compounds read low 0.0975 | locus YJR066W, strain TOR1 (second series), active compounds read low 0.101 | [17] 0.122 | locus YKL048C, strain ELM1, active compounds read low 0.154 | locus YKL067W, strain YNK1, active compounds read low 0.119 | locus YKL101W, strain HSL1, active compounds read low 0.115 | locus YKL193C, strain SDS22, active compounds read low 0.105 | locus YKL203C, strain TOR2, active compounds read low 0.112 | [18] 0.147 | locus YLR133W, strain CKI1, active compounds read low 0.0895 | locus YLR403W, strain SFP1, active compounds read low 0.0174 | locus YML070W, strain DAK1, active compounds read low 0.126 | locus YMR001C, strain CDC5, active compounds read low 0.0981 | locus YMR205C, strain PFK2 (second series), active compounds read low 0.095 | locus YMR277W, strain FCP1, active compounds read low 0.0965 | locus YNL006W, strain LST8, active compounds read low 0.0939 | locus YNL020C, strain ARK1, active compounds read low 0.0915 | locus YNL161W, strain CBK1, active compounds read low 0.0943 | [20] 0.13 | locus YNL207W, strain RIO2, active compounds read low 0.121 | locus YNL222W, strain SSU72, active compounds read low 0.0984 | locus YNL307C, strain MCK1 (second series), active compounds read low 0.0995 | locus YOL078W, strain AVO1, active compounds read low 0.107 | locus YOL136C, strain PFK27, active compounds read low 0.14 | locus YOR061W, strain CKA2, active compounds read low 0.158 | locus YOR119C, strain RIO1, active compounds read low 0.132 | [24] 0.118 | locus YOR329C, strain SCD5, active compounds read low 0.0919 | locus YPL031C, strain PHO85, active compounds read low 0.107 | locus YPL153C, strain RAD53, active compounds read low 0.117 | locus YPL204W, strain HRR25, active compounds read low 0.109 | locus YPL209C, strain IPL1, active compounds read low 0.0967 | [25] 0.135 | locus YPR025C, strain CCL1, active compounds read low 0.0952 | locus YPR106W, strain ISR1, active compounds read low 0.469 | locus YPR111W, strain DBF20, active compounds read low 0.505 | strain NNK1, active compounds read low 0.0857 | strain TSCII, active compounds read low 0.0982

NC(COCc1ccccc1)C(=O)O (stereo not drawn)
inactive: [5] 1.01 | [15] 1 | [16] 0.995 | [17] 0.891 | [18] 1.01 | [20] 0.904 | [24] 1.01 | [25] 0.999
